Source: PubChem BioAssay (National Center for Advancing Translational Sciences (NCATS))
D3 ag: agonists of human D3 dopamine receptor; P35462; D3R DiscoveRx beta-arrestin cells, luminescence, 90 min; max activation, %; hit rate 0.58% among 410,000; AID 652048; in the data active means max activation above about 30%; further: 0% is about no effect
Target sequence (P35462 whole entry, looked up): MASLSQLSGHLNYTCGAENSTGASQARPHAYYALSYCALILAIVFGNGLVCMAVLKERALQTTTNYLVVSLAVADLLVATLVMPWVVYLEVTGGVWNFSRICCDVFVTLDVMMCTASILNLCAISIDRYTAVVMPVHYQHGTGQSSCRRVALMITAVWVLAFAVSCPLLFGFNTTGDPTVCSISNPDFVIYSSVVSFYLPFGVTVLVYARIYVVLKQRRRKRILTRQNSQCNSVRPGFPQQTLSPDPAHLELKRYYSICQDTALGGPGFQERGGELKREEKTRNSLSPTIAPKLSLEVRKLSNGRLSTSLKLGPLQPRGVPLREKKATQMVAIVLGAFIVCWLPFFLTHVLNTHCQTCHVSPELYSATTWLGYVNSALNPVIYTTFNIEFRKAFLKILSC
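Agonist-mode cell screen: cells plated at 1500/well and incubated overnight at 37 °C, then exposed to library compounds for 90 min at 37 °C. Detection reagent was added for 30–60 min at room temperature, and luminescence was read.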
Glioma ERSR ind: inducers of ER stress response in human glioma cells; hit rate 0.02% among 420,000; Potency, µM, inactives show at the top dose activation, actives largely listed as activators; U87-MG GRP78 promoter luciferase reporter, 16 h; further: potency means the concentration at half of the fitted maximal effect; series mostly up to about 76 µM; % of control where 0% means no effect; nearly all actives have a fitted effect of over 35% in size
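Stably transfected U87-MG human glioma cells carrying a GRP78-based luminescent sensor were seeded at 1000 cells/well, pin-dosed with compounds and incubated 16 h. Luciferase reagent was then added, and end-point luminescence was read after 10 min at room temperature.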
DRD3 antagonist: D3 dopamine receptor (human) antagonism; D3R cells, DiscoveRx beta-arrestin luminescence, antagonist mode; hits give low values; AID 652054; max response, negative = inhibition, %; hit rate 2.5% among 360,000; in the data active means max response below about -50%; inconclusive means no clear call, values can overlap the other calls; further: on the % scale 0 is the no-effect control and ±100 the full control effect
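Cells expressing the human receptor were seeded at 1500 cells/well, incubated overnight at 37 degrees C in 5% CO2, then exposed to library compounds with dopamine controls for 90 minutes at 37 degrees C before luminescent detection.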
Nrf2 ARE act: activators of Nrf2 (ARE) signaling | hit rate 0.31% among 410,000 | Potency, µM (doses to about 46.1 µM), without a hit: at the highest dose activation, usual class: activators | AID 624171 | AREc32 ARE-luciferase reporter (MCF7-derived line), luminescence, 24 h; further: potency means the concentration at half of the fitted maximal effect; % of control where 0% means no effect; nearly all actives have a fitted effect of over 65% in size
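AREc32_Fluc, 1000 cells/well, OPTI-MEM + 5% FBS, o/n 37 deg C 5% CO2; 23 nL cpd by pin tool, 24 hr; Steady-Glo 30 min RT, luminescence.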
* = called active by the depositor; u = inconclusive; x = no result shown. Hits are enriched below; roughly 3% of the tested compounds scored in any of these assays. Unless noted, the call rests on the fitted dose curve; in most records, active means well fitted curve in the direction sought with a large enough effect; inconclusive means small, poorly fitted or top-dose-only effect, or another doubt; inactive means no such curve, though single readings can be large; an effect the other way counts as inactive or inconclusive.

SMILES	D3 ag	Glioma ERSR ind	DRD3 antagonist	Nrf2 ARE act
CC(C)c1c(C(=O)NCCN2CCOCC2)cnn1-c1nccc(-c2ccco2)n1	x	4.6%	x	x
O=C(Nc1ccccc1)c1ccc(Nc2c([N+](=O)[O-])cc([N+](=O)[O-])c3ccccc23)cc1	-12.7	-3.6%	-67.5*	0.3%
COc1ccc2c(c1)CC(NC(=O)Nc1ccc(Br)c(C)c1)CO2 (centres undefined)	-6.2	-2.7%	x	0.4%
C=CCc1ccc(OCC(O)CN2CCN(Cc3ccc(Cl)cc3)CC2)c(OC)c1 (centres undefined)	-6.2	-7.6%	-73.4*	2.3%
O=c1cc(CSc2ccc(Cl)cc2)nc(-c2ccccn2)[nH]1	-12.5	u	-53.3*	-0.8%
Cc1cccc(C)c1NC(=O)NC1CC2CCC(C1)N2Cc1cccs1 (centres undefined)	-10.7	-3.6%	-0.2	0.1%
COc1ccc(C(=O)NCC(c2ccc(Cl)cc2)N2CCCCC2)cc1 (centres undefined)	-16.9	-0.9%	x	-0.9%
CCOC(=O)C1=CCC(c2ccc(C)cc2)N(S(=O)(=O)c2ccc(C)cc2)C1 (centres undefined)	-6.8	-1.2%	-24.2	3.1%
CCOC(=O)c1ccc(COC(=O)c2ccc3c(c2)-c2ccccc2C3=O)cc1	-4.5	-3.1%	10.0	0.6%
CCN(CC)CCNCC1C(=O)O[C@@H]2C[C@@]3(C)CCC[C@H](C)C3=C[C@H]12 (some centres undefined)	-29.1	-8.7%	-9.8	11.2µM*
CC[C@@H](C)[C@@H](O)[C@H](C)C(=O)[C@H](C)/C=C(\C)C[C@H](C)[C@@H]1OC(=O)[C@H]1CC	x	-0.7%	x	x
CC1(C)Cc2c(sc(NC(=O)c3ccc(C(=O)c4ccccc4)cc3)c2C(N)=O)C(C)(C)N1	-11.2	-6.1%	-50.2*	-3.2%
COc1ccccc1NC(CC(=O)c1ccccc1)C(=O)OCC(=O)c1ccc(C)cc1 (centres undefined)	3.3	8.5%	-23.3	11.8%
Cc1ccccc1C(=O)N1CC/C(=N\OS(=O)(=O)O)c2ccc(Cl)cc21	6.4	x	x	x
O=C(/C=C/c1cc(Br)ccc1F)OCC(=O)N1CCOCC1	5.7	-0.9%	0.9	11.2µM*
O=C(NN1C(=O)c2cc(Br)ccc2NC1c1ccccc1Cl)c1ccncc1 (centres undefined)	4.4	-5.2%	-1.0	9.8%
Cc1cccc(C(=O)NCCN2CCCC2)c1	-5.8	-1.5%	-65.9*	0.2%
COc1cc(C#Cc2ccc3cc(C(C)(C)O)oc(=O)c3c2)cc(OC)c1	31.1*	-0.8%	70.0	0.5%
COc1ccc(CCNC(=O)C(CC(C)C)N2Cc3ccccc3C2=O)c(OC)c1OC (centres undefined)	-3.9	-0.2%	x	2.8%
Cc1ccc(SCCN2CCN(CCc3ccccc3)CCC2=O)cc1	-68.0	2.3%	-59.3*	4.4%
COc1ccccc1N1CCN(CC(=O)Nc2cc(F)ccc2C)CC1	-1.1	-3.5%	-83.1*	1.3%
COc1ccc(CNC(=O)c2[nH]c(C(F)(F)F)nc2-c2ccccc2)cc1	6.9	-6.4%	14.7	-0.7%
CN(C)S(=O)(=O)c1ccc2c(c1)/C(=C/c1cc3c([nH]1)CCCC3)C(=O)N2	-94.1	-4.5%	-86.3*	0.1%
COc1ccccc1N1CCN(c2ccc(=O)n(CC(=O)Nc3cc(F)ccc3C)n2)CC1	-9.4	-1.3%	x	0.0%
C=C1C(=O)O[C@@H]2[C@@H]1CC/C(C)=C\CC[C@@]1(C)O[C@H]21	x	-11.5%	x	x
SMILES	D3 ag	Glioma ERSR ind	DRD3 antagonist	Nrf2 ARE act
COc1ccc(COCC(O)CN2CC(C)OC(C)C2)cc1OC (centres undefined)	17.3	-3.5%	-154.0*	-0.1%
O=C1CC(C(=O)Nc2ccc(Br)cc2)S/C(=N\N=C\c2ccco2)N1 (centres undefined)	-0.3	-4.2%	-13.5	6.31µM*
CCOC(=O)C1CCN(Cc2cc(=O)oc3cc(C)c(Cl)cc23)CC1	35.8*	-1.9%	10.8	0.0%
O=C(NC1CC2CCC(C1)N2Cc1ccccc1)c1ccccc1Br (centres undefined)	-19.3	-0.7%	-78.9*	-0.8%
COc1ccc(OC)c(N2C(=O)CC(Cc3cc(C)cc(C)c3)C2=O)c1 (centres undefined)	-12.4	-3.0%	-191.7*	0.5%
CCN1C(=O)/C(=C/N(C(C)=O)c2ccccc2)N(c2ccccc2)C1=S	-4.7	-14.6%	-80.9*	-0.6%
COc1ccc(Oc2ccc(/C=N/NC(=O)c3cccnc3)cc2[N+](=O)[O-])cc1	-3.9	2.1%	-20.8	-0.5%
Cc1ccc(C2=NNC(c3cccc(F)c3)S2)cc1 (centres undefined)	0.9	-5.1%	17.3	u
COc1ccc(NC(=O)c2ccc(CN3CCc4ccccc4C3)cc2)cc1OC	-15.2	4.5%	-64.5*	2.4%
CC(=O)c1cccc(NC(=O)N2CCc3ccccc3C2)c1	-32.2	3.0%	-10.2	2.9%
O=C(Nc1cccc2ccccc12)c1cnn2c1NC(=C1CC1)C=C2C(F)F	x	-0.1%	x	x
COc1ccccc1C(=O)N[C@@H]1c2ccccc2C2(CCN(Cc3cccnc3)CC2)[C@H]1O	x	-5.2%	x	x
COc1cccc(/C=c2/[nH]c(=O)/c(=C\c3cccc(OC)c3OC)[nH]c2=O)c1OC	x	-1.7%	x	x
O=c1oc2c(-c3ccc([N+](=O)[O-])cc3)cc(O)cc2s1	-4.6	-6.0%	-55.7*	22.4µM*
O=C(O)CCCN1C(=O)C2C3CCC(O3)C2C1=O (centres undefined)	1.4	-3.1%	13.6	0.2%
CCN1CCCC1CNC(=O)c1cc(OC)c(OC)c(OC)c1 (centres undefined)	-1.4	-4.2%	-61.1*	-0.2%
c1coc(-c2ccnc3nc(-n4cccc4)nn23)c1	-1.6	-1.1%	-1.3	7.94µM*
N=c1c2ccccc2nnn1-c1ccccc1[N+](=O)[O-]	-1.7	1.1%	0.1	14.1µM*
S=c1[nH]nc(-c2ccco2)n1/N=C/c1cccc(Cl)c1Cl	2.8	-2.9%	1.1	8.91µM*
